Where “and” joins values, the source holds several entries; their conditions need not be identical. Equal entries are not always repeated. Records with an inconclusive call do not appear. Where a structure was tested more than once in an assay, its records may differ in their call. Calls of active or inactive are those of the source. Unless noted, calls come from the whole dose curve; as a rule, active = well fitted curve in the direction sought with a large enough effect in the repeat runs; inconclusive = weak or mixed curves; inactive = no such curve, though single readings can be large; an effect the other way counts as inactive or inconclusive.
What was measured:
[1] = molecular target: Peroxisome proliferator-activated receptor delta (Homo sapiens) (UniProt Q03181); test: qHTS assay to identify small molecule agonists of the peroxisome proliferator-activated receptor delta (PPARd) signaling pathway (AID 743212; calls by dose curve)
Summary of the method: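 Read-out: beta-lactamase FRET fluorescence after 2 h room-temperature incubation with LiveBLAzer B/G substrate. Cells were HEK293H carrying a UAS-bla reporter for PPARd, treated at 37 C with DMSO-dissolved compounds.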

[2] = qHTS assay to identify small molecule antagonists of the peroxisome proliferator-activated receptor delta (PPARd) signaling pathway - cell viability counter screen (AID 743213); note: nearly all actives have a fitted effect of over 50% in size
Summary of the method: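 PPARd-bla HEK293H cells were treated with compounds plus agonist L165041 (300 nM final) for 17 h at 37 C. Viability was then read in the same wells by CellTiter-Glo luminescence after 30 min at room temperature.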

[3] = molecular target: Bile acid receptor (Homo sapiens) (UniProt Q96RI1); test: qHTS assay to identify small molecule antagonists of the farnesoid-X-receptor (FXR) signaling pathway (AID 743217; active = well fitted inhibition curve with a large enough effect in the signal ratio in the repeat runs, not every such curve was filed as active; the % refers to the signal ratio; note: potency is the fitted concentration of half-maximal effect)
Summary of the method: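 Test compounds are pin-transferred onto FXR-bla HEK 293T cells, then chenodeoxycholic acid is added at 50 uM final. After 16 h at 37 °C, LiveBLAzer B/G substrate is applied for 2 h at room temperature and fluorescence read.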

[4] = qHTS assay to identify small molecule agonists of the farnesoid-X-receptor (FXR) signaling pathway - cell viability counter screen (AID 743218); note: nearly all actives have a fitted effect of over 45% in size
Summary of the method: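 Quantitative HTS counter screen measuring ATP-based viability via CellTiter-Glo luminescence in HEK 293T cells carrying a UAS-driven beta-lactamase reporter, after 16 h compound exposure at 37 C.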

[5] = molecular target: Bile acid receptor (Homo sapiens) (UniProt Q96RI1); test: qHTS assay to identify small molecule agonists of the farnesoid-X-receptor (FXR) signaling pathway (AID 743220; active = well fitted activation curve with a large enough effect in the signal ratio in the repeat runs, not every such curve was filed as active; the % refers to the signal ratio)
Summary of the method: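 FXR-UAS-bla HEK 293T cells carrying a UAS-driven beta-lactamase reporter were plated for 5 h at 37C/5% CO2, then exposed to DMSO-dissolved Tox21 10K compounds for 16 h at 37C. A LiveBLAzer B/G FRET substrate was loaded for 2 h at room temperature before fluorescence reading.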

[6] = qHTS assay to identify small molecule antagonists of the farnesoid-X-receptor (FXR) signaling pathway - cell viability counter screen (AID 743221; active = well fitted cell-killing curve with a large enough effect in the repeat runs, not every such curve was filed as active; note: nearly all actives have a fitted effect of over 50% in size)
Summary of the method: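 Quantitative HTS of the Tox21 10K library run in parallel with the beta-lactamase reporter read. HEK 293T cells carrying a UAS-driven bla reporter got compound and 50 uM CDCA (final) for 16 h; ATP-based luminescence followed.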

[7] = molecular target: Vitamin D3 receptor (Homo sapiens) (UniProt P11473); test: qHTS assay to identify small molecule agonists of the vitamin D receptor (VDR) signaling pathway (AID 743222; calls by dose curve)
Summary of the method: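 Tox21 cell reporter format: VDR-bla line, 16 h compound exposure in 5% CO2 at 37C, then fluorescence intensity after 2 h with LiveBLAzer B/G FRET substrate.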

[8] = molecular target: Vitamin D3 receptor (Homo sapiens) (UniProt P11473); test: qHTS assay to identify small molecule antagonists of the vitamin D receptor (VDR) signaling pathway (AID 743223; active = well fitted inhibition curve with a large enough effect in the signal ratio in the repeat runs, not every such curve was filed as active; the % refers to the signal ratio; note: potency is the fitted concentration of half-maximal effect)
Summary of the method: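 Fluorescence from LiveBLAzer B/G FRET substrate, read after 2 h at room temperature, reflects beta-lactamase reporter activity in VDR-bla cells treated 16 h at 37C with compounds and agonist 1alpha,25-dihydroxyvitamin D3 (3 nM final).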

[9] = qHTS assay to identify small molecule agonists of the vitamin D receptor (VDR) signaling pathway - cell viability counter screen (AID 743224); note: nearly all actives have a fitted effect of over 50% in size; note: potency is the fitted concentration of half-maximal effect
Summary of the method: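 CellTiter-Glo viability readout on VDR-bla cells, measured after 16 h of compound treatment at 37C in the same wells.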

[10] = qHTS assay to identify small molecule antagonists of the vitamin D receptor (VDR) signaling pathway - cell viability counter screen (AID 743225); note: nearly all actives have a fitted effect of over 50% in size
Summary of the method: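 Cells (VDR-UAS-bla HEK 293T) are plated, rested 4 h at 37C, dosed with compound and 3 nM final 1-alpha,25-dihydroxy vitamin D3, and incubated 16 h. Viability is taken from CellTiter-Glo luminescence in the reporter wells.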

[11] = qHTS assay to identify small molecule agonists of the NFkB signaling pathway - cell viability counter screen (AID 1159515; calls by dose curve; note: series mostly up to about 61 µM; nearly all actives have a fitted effect of over 55% in size)
Summary of the method: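 Tox21 library compounds were tested for cytotoxicity against NFkB-bla ME-180 cells during a 5 hr exposure at 37 C. CellTiter-Glo luminescence served as the viability read-out.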

[12] = qHTS assay to identify small molecule agonists of the endoplasmic reticulum stress response signaling pathway (AID 1159516; active = well fitted activation curve with a large enough effect in the signal ratio in the repeat runs, not every such curve was filed as active; the % refers to the signal ratio)
Summary of the method: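 Fluorescence at 460 and 530 nm (405 nm excitation) reports beta-lactamase from an ER stress response element in HeLa cells treated 5 hr at 37 C.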

[13] = qHTS assay to identify small molecule agonists of the endoplasmic reticulum stress response signaling pathway - cell viability counter screen (AID 1159517; calls by dose curve)
Summary of the method: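 Steps: seed 1,500 ESRE-bla HeLa cells per well; incubate overnight at 37 C, 5% CO2; add compounds in DMSO for 5 hr; run FRET substrate 2 hr RT; add CellTiter-Glo, wait 30 min, read luminescence.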

[14] = qHTS assay to identify small molecule antagonists of the retinoid-related orphan receptor gamma (ROR-gamma) signaling pathway - cell viability counter screen (AID 1159520); note: nearly all actives have a fitted effect of over 50% in size; note: potency is the fitted concentration of half-maximal effect
Summary of the method: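 Tet-on ROR gamma CHO cells were given compounds for 2 hr, then doxycycline hyclate at 1 uM final, and incubated 16 hr at 37 C. Viability was measured as ATP content by CellTiter-Glo luminescence.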

[15] = molecular target: Nuclear receptor ROR-gamma (Homo sapiens) (UniProt P51449); test: qHTS assay to identify small molecule antagonists of the retinoid-related orphan receptor gamma (ROR-gamma) signaling pathway (AID 1159521; note: nearly all actives have a fitted effect of over 50% in size; note: potency is the fitted concentration of half-maximal effect)
Summary of the method: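 RORγ antagonism is scored from reduced reporter luminescence in Tet-on CHO cells. Induction used 1 uM final doxycycline hyclate for 16 h at 37 C, following a 2 h compound exposure.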

[16] = qHTS assay to identify small molecule agonists of the AP-1 signaling pathway - cell viability counter screen (AID 1159525; calls by dose curve; note: nearly all actives have a fitted effect of over 55% in size)
Summary of the method: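 Same-well cytotoxicity counter screen of the Tox21 10K library in ME-180 cells. The readout is ATP-dependent luminescence after 5 h compound treatment. Data are normalised to DMSO and tetra n-octyl ammonium bromide controls.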

[17] = qHTS assay to identify small molecule agonists of the AP-1 signaling pathway (AID 1159526; calls by dose curve)
[18] = qHTS assay to identify small molecule agonists of the RXR signaling pathway - cell viability counter screen (AID 1159529)
Summary of the method: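 Cell viability is measured by CellTiter-Glo luminescence, 30 min at room temperature, in wells already read for beta-lactamase. Engineered HEK 293T cells (RXR-alpha-UAS-bla) are dosed 16 hr at 37 C. Tetraoctyl ammonium bromide serves as positive control.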

[19] = molecular target: Peroxisome proliferator-activated receptor delta (Homo sapiens) (UniProt Q03181); test: qHTS assay to identify small molecule antagonists of the peroxisome proliferator-activated receptor delta (PPARd) signaling pathway (AID 743215; active = well fitted inhibition curve with a large enough effect in the signal ratio in the repeat runs, not every such curve was filed as active; the % refers to the signal ratio;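 note: cells stimulated with agonist L165041 at 300 nM final during compound exposure; series mostly up to about 62 µM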)
Summary of the method: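 Here, a reporter line (HEK293H, beta-lactamase under a UAS) measures PPARd signaling. Compounds are tested against agonist L165041 at 300 nM final concentration over 17 h at 37 C, with fluorescence read after substrate.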

Measured: Potency

Bile acid receptor (Homo sapiens), sequence (Q96RI1 whole entry, looked up): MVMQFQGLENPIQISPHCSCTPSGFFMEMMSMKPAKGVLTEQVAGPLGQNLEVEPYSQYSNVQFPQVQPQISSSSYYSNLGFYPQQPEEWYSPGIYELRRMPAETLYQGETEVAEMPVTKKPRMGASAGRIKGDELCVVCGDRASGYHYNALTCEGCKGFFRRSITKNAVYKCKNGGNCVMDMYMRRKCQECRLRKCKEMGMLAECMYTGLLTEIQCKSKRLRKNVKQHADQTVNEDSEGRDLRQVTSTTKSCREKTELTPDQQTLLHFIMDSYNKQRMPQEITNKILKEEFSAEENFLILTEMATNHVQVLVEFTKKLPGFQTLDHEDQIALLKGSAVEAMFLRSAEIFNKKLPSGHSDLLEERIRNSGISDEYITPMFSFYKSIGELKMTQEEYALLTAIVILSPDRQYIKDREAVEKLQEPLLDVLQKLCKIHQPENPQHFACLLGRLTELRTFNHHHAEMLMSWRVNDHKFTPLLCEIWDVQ
Peroxisome proliferator-activated receptor delta (Homo sapiens), sequence (Q03181 whole entry, looked up): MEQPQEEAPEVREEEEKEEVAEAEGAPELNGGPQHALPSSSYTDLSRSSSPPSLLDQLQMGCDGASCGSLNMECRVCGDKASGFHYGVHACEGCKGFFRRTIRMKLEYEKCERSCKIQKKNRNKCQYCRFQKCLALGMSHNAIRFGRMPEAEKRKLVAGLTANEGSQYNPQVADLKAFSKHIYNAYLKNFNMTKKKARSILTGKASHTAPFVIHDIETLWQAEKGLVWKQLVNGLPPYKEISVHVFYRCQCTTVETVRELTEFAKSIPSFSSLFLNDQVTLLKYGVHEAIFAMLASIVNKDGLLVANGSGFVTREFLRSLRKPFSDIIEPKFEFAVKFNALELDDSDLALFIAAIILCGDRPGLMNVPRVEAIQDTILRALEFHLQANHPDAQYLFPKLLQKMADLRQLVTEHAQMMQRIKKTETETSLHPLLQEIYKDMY
Vitamin D3 receptor (Homo sapiens), sequence (P11473 whole entry, looked up): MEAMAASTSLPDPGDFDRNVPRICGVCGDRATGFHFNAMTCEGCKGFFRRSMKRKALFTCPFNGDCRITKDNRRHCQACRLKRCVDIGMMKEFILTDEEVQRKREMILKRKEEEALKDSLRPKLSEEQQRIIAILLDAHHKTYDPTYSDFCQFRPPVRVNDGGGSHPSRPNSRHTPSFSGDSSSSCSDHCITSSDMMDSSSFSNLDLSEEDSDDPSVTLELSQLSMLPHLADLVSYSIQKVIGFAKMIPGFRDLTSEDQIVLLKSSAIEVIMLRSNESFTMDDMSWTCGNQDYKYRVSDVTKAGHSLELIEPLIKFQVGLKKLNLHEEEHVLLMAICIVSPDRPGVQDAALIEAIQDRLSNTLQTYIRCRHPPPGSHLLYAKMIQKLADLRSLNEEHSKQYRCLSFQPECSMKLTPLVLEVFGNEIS

C[C@]12CC[C@H]3[C@@H](CCC4=CC(=O)CC[C@@H]43)[C@@H]1CC[C@@H]2O
inactive: [1] | [2] | [3] | [4] | [5] | [6] | [7] | [8] | [9] | [10] | [11] | [12] | [13] | [14] | [15] | [16] | [17]

S=c1[nH]c2ccccc2[nH]1
inactive: [2] | [4] | [6] | [9] | [10] | [11] | [12] | [13] | [14] | [15] | [16] | [17] | [18]

OCCOCCO
inactive: [1] | [19] | [3] | [4] | [5] | [6] | [8] | [9] | [10] | [11] | [12] | [13] | [14] | [15] | [16] | [17] | [18]

CNC(=O)CSP(=S)(OC)OC
inactive: [1] | [2] | [19] | [6] | [8] | [9] | [10] | [11] | [12] | [13] | [14] | [15] | [16] | [17] | [18]

CCCCCCCCCCCCCl
inactive: [1] | [19] | [4] | [6] | [8] | [9] | [10] | [11] | [12] | [13] | [14] | [15] | [16] | [17]

Cc1ccc([N+](=O)[O-])cc1
inactive: [1] | [2] | [4] | [6] | [8] | [9] | [10] | [11] | [12] | [13] | [14] | [15] | [16] | [17]

OC(c1ccc(Cl)cc1)(c1cncnc1)c1ccccc1Cl (stereo not given)
inactive: [1] | [2] | [6] | [8] | [9] | [10] | [11] | [12] | [13] | [16] | [17] | [18]
15.6 µM (active) and inactive: [14]
active: [15] 4.4 µM and 54.5 µM

Clc1ccccc1-c1nnc(-c2ccccc2Cl)nn1
inactive: [1] | [19] | [4] | [6] | [7] | [8] | [9] | [10] | [11] | [12] | [13] | [14] | [15] | [16] | [17] | [18]

CC[n+]1c(-c2ccccc2)c2cc(N)ccc2c2ccc(N)cc21
inactive: [1] | [2] | [6] | [7] | [10] | [11] | [12] | [13] | [14] | [15] | [16] | [17]
active: [3] 7.73 µM and 5.31 µM | [8] 12 µM | [9] 21.8 µM

Source: PubChem BioAssay (Tox21)
